For assay [1], the target named is Cellular tumor antigen p53 (Homo sapiens) (UniProt P04637). The assay is described as follows: TOX21_p53_BLA_p2_ratio: Tox21 HCT-116 p53 Agonism Beta-lactamase Assay, Ratio, Phase 2 (AID 2283592). In a few lines:
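Read-out is the blue/green (460/530 nm, 405 nm excitation) ratio after 2 h CCF4-AM loading, fitted as gain versus DMSO. Compounds, pinned at 217-fold dilution from DMSO stocks, stayed 16 h on HCT-116 beta-lactamase reporter cells seeded 5 h earlier.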

Assay [2] has the same target. The assay is described as follows: TOX21_p53_BLA_p3_ratio: Tox21 HCT-116 p53 Agonism Beta-lactamase Assay, Ratio, Phase 3 (AID 2283596). In a few lines:
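Cells were seeded at 4000/well, rested 5 h at 37C, then dosed with DMSO compound solutions (217-fold dilution) for 16 h. CCF4-AM substrate was loaded for 2 h at room temperature, and the 460/530 nm emission ratio was fitted for gain of signal versus DMSO.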

Assay [3] has the same target. Put plainly: TOX21_p53_BLA_p4_ratio: Tox21 HCT-116 p53 Agonism Beta-lactamase Assay, Ratio, Phase 4 (AID 2283601). A digest of the protocol: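 HCT116 cells carrying an inducible beta-lactamase reporter were plated at 4000 cells/well, rested 5 h, then exposed to compounds in DMSO (217-fold dilution) for 16 h at 37C. CCF4-AM substrate was loaded 2 h at room temperature; 460/530 nm emission ratio scored gain-of-signal versus DMSO.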

The nature of assay [4]: TOX21_p53_BLA_p5_viability: Viability Assessment in the Tox21 HCT-116 p53 Agonism Beta-lactamase Assay, Phase 5 (AID 2283600). A digest of the protocol:
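Viability came from CellTiter-Glo ATP luminescence, read after 30 min at room temperature. Before this, HCT-116 p53-bla cells (4000/well) had 16 hours of compound exposure at 37C, with DMSO stocks diluted 217-fold on transfer.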

Assay [5] relates to Brachyury (BRA) Protein Expression, Deisenroth Lab, TBXT (gene 6862). The assay is described as follows: CCTE_Deisenroth_DEVTOX-GLR_legacy_Bra: (Legacy) CCTE's DevTox GLR-Endo Assay Evaluation of Brachyury (BRA) Protein Expression, Deisenroth Lab (AID 2284329; active = hit-call score of the fitted dose curve at least 0.9, where 1 is the maximum; inactive = score below 0.9). In a few lines:
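High-content imaging of fixed RUES2-GLR cells after a 48-hour differentiation with two compound exposures yields percent cells whose Bra signal exceeds pluripotent control median by 5x BMAD; values are baseline-corrected to DMSO.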

Assay [6] can be described thus: CCTE_Deisenroth_DEVTOX-GLR_legacy_CellCount: (Legacy) Viability Assessment in CCTE's DevTox GLR-Endo Assay, Deisenroth Lab (AID 2284331; active = hit-call score of the fitted dose curve at least 0.9, where 1 is the maximum; inactive = score below 0.9). Conditions: actives raise or lower the signal. A digest of the protocol:
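Human pluripotent RUES2-GLR cells differentiated 48 h with two 24-h-interval exposures, 10-point 1 nM–200 uM series, 0.2% DMSO. Fixed nuclei counted by high-content imaging (5 fields/well); bidirectional fit vs DMSO, n≥4.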

The subject of assay [7] is SRY-box transcription factor 17 (SOX17) Protein Expression, Deisenroth Lab, SOX17 (gene 64321). The assay is described as follows: CCTE_Deisenroth_DEVTOX-GLR_legacy_Sox17: (Legacy) CCTE's DevTox GLR-Endo Assay Evaluation of SRY-box transcription factor 17 (SOX17) Protein Expression, Deisenroth Lab (AID 2284341; active = hit-call score of the fitted dose curve at least 0.9, where 1 is the maximum; inactive = score below 0.9). Conditions: actives raise or lower the signal. In a few lines:
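RUES2-GLR human pluripotent cells differentiated toward endoderm for 48 h, dosed twice at 24 h intervals (1 nM–200 uM, 10 points). Imaging gives % SOX17+ cells (intensity >5x BMAD above pluripotent control median); bidirectional fit versus 0.2% DMSO.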

Assay [8] concerns SRY-box transcription factor 2 (SOX2) Protein Expression, Deisenroth Lab, SOX2 (gene 6657). Put plainly: CCTE_Deisenroth_DEVTOX-GLR_legacy_Sox2: (Legacy) CCTE's DevTox GLR-Endo Assay Evaluation of SRY-box transcription factor 2 (SOX2) Protein Expression, Deisenroth Lab (AID 2284346; active = hit-call score of the fitted dose curve at least 0.9, where 1 is the maximum; inactive = score below 0.9). In a few lines: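 Two exposures, 24 h apart, during 48 h defined-media differentiation of seeded RUES2-GLR cells; nuclei-stained cells imaged. Sox2 positivity called at 5x BMAD above endoderm control median, DMSO median subtracted.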

The test system is the same in assay [9]. Put plainly: CCTE_Deisenroth_DEVTOX-GLR_Endo_SOX2: CCTE's DevTox GLR-Endo Assay Evaluation of SRY-box transcription factor 2 (SOX2) Protein Expression, Deisenroth Lab (AID 2284412). In a few lines:
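Endpoint is percent SOX2-positive cells (SOX2+ count/total cells) minus 0.2% DMSO control, from high-content imaging of fixed, nuclear-stained RUES2-GLR cells. Dosing twice at 24 h intervals over 48 h differentiation, 1 nM–200 uM in 10 points.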

Assay [10] concerns SRY-box transcription factor 17 (SOX17) Protein Expression, Deisenroth Lab, SOX17 (gene 64321). Put plainly: CCTE_Deisenroth_DEVTOX-GLR_Endo_SOX17: CCTE's DevTox GLR-Endo Assay Evaluation of SRY-box transcription factor 17 (SOX17) Protein Expression, Deisenroth Lab (AID 2284413; active = hit-call score of the fitted dose curve at least 0.9, where 1 is the maximum; inactive = score below 0.9). A digest of the protocol:
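Fluorescent microscopy of a SOX17 reporter in RUES2-GLR pluripotent cells scored endoderm differentiation after 48 h and two 24-h-spaced exposures. Values are percent change in SOX17+ population against 0.2% DMSO, n=4 experimental replicates.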

The subject of assay [11] is Brachyury (BRA) Protein Expression, TBXT (gene 6862). The assay is described as follows: CCTE_Deisenroth_DEVTOX-GLR_Endo_BRA: CCTE's DevTox GLR-Endo Assay Evaluation of Brachyury (BRA) Protein Expression, Deisenroth Lab (AID 2284417; active = hit-call score of the fitted dose curve at least 0.9, where 1 is the maximum; inactive = score below 0.9). In a few lines: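 RUES2-GLR pluripotent cells differentiated 48 h with two chemical exposures 24 h apart, 10-point range 1 nM - 200 uM. Percentage of BRA+ cells per total count by high-content imaging, minus 0.2% DMSO control.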

Assay [12] can be described thus: CCTE_Deisenroth_DEVTOX-GLR_Endo_CellCount: Viability Assessment in CCTE's DevTox GLR-Endo Assay, Deisenroth Lab (AID 2284420; active = hit-call score of the fitted dose curve at least 0.9, where 1 is the maximum; inactive = score below 0.9). In a few lines: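 Percent change in nuclear-stain cell counts versus 0.2% DMSO, from high-content imaging over 5 fields per well. Over a 48 h endoderm differentiation, RUES2-GLR cells received two doses 24 h apart across a 1 nM–200 uM series, with n=4.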

Assay [13] concerns SRY-box transcription factor 17 (SOX17) Protein Expression, Deisenroth Lab, SOX17 (gene 64321). The assay is described as follows: CCTE_Deisenroth_DEVTOX-GLR_Pluri_SOX17: CCTE's DevTox GLR-Pluri Assay Evaluation of SRY-box transcription factor 17 (SOX17) Protein Expression, Deisenroth Lab (AID 2284427). In a few lines:
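The endpoint is SOX17+ cells as a fraction of cell count, corrected for the 0.2% DMSO control and obtained by high-content fluorescence imaging of fixed cells. Cells were RUES2-GLR under a 48-hour endoderm differentiation, dosed twice at 24-hour intervals over 1 nM–200 uM.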

For assay [14], the system named is SRY-box transcription factor 2 (SOX2) Protein Expression, Deisenroth Lab, SOX2 (gene 6657). The assay is described as follows: CCTE_Deisenroth_DEVTOX-GLR_Pluri_SOX2: CCTE's DevTox GLR-Pluri Assay Evaluation of SRY-box transcription factor 2 (SOX2) Protein Expression, Deisenroth Lab (AID 2284428; active = hit-call score of the fitted dose curve at least 0.9, where 1 is the maximum; inactive = score below 0.9). In a few lines:
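Percent SOX2+ cells (SOX2+ count per total cells, fluorescent imaging) in RUES2-GLR human pluripotent line, expressed relative to 0.2% DMSO. Compounds dosed twice at 24 h intervals during 48 h, 1 nM - 200 uM, 10 concentrations.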

A short description of assay [15]: CCTE_Deisenroth_DEVTOX-GLR_Pluri_CellCount: Viability Assessment in CCTE's DevTox GLR-Pluri Assay Evaluation of Total Cell Counts, Deisenroth Lab (AID 2284430; active = hit-call score of the fitted dose curve at least 0.9, where 1 is the maximum; inactive = score below 0.9). A digest of the protocol: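 Cytotoxicity readout: fluorescent nuclei counts by high-content imaging, expressed as percent change relative to 0.2% DMSO. Human RUES2-GLR pluripotent line differentiated 48 h, dosed twice at 24-h intervals across 1 nM - 200 uM (10 points).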

The target of assay [16] is Cellular tumor antigen p53 (Homo sapiens) (UniProt P04637). Put plainly: TOX21_p53_BLA_p5_ratio: Tox21 HCT-116 p53 Agonism Beta-lactamase Assay, Ratio, Phase 5 (AID 2283599). A digest of the protocol:
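HCT-116 cells carrying a p53-inducible beta-lactamase reporter were seeded at 4000 cells/well and dosed after 5 h with compound in DMSO (217-fold dilution). After 16 h at 37C, CCF4-AM substrate was added for 2 h, and the 460/530 nm emission ratio was scored as gain-of-signal versus DMSO.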

Each structure is given as a SMILES string. Inconclusive results are not listed. The source made the active and inactive calls. Rule for the calls, unless noted: active = hit-call score of the fitted dose curve at least 0.9, where 1 is the maximum; inconclusive = response in the unintended direction; inactive = score below 0.9.

Sequence of Cellular tumor antigen p53 (Homo sapiens) (P04637 whole entry, looked up): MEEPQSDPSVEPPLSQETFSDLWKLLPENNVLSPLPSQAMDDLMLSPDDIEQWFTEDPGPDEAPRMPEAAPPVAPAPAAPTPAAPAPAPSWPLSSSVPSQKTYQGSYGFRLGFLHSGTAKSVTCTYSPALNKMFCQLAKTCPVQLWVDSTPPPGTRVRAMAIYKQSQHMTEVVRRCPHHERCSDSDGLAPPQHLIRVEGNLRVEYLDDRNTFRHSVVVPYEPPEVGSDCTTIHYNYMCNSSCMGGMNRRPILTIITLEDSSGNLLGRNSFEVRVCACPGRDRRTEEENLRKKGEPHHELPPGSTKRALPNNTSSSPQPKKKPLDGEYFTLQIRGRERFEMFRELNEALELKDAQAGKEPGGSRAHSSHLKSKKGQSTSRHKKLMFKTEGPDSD

Take `CC(COc1ccccc1)NC(C)C(O)c1ccc(O)cc1` (centres undefined): the result in assay [1], in [2] and in assay [3] was inactive.

As to `Nc1nc(N)nc(-c2cc(Cl)ccc2Cl)n1`, the result in [1], in assay [2] and in assay [3] was inactive.

As for `CC1(C)S[C@@H]2[C@H](NC(=O)Cc3ccccc3)C(=O)N2[C@H]1C(=O)O`, the result in assay [1], in [2], in assay [4], in [3], in [5] and in assay [6] was inactive. Also, the result in assay [7], in [8], in [9], in assay [10], in assay [11] and in [12] was inactive. Further, the outcome in assay [13], in assay [14] and in assay [15] was inactive.

For the compound `O=c1[nH][nH]c2ccccc12`, the outcome in assay [1], in assay [2] and in assay [3] was inactive.

On to `NS(=O)(=O)c1cc2c(cc1Cl)NC(Cc1ccccc1)NS2(=O)=O` (centres undefined), for which the outcome in assay [1], in assay [2], in [4] and in assay [3] was inactive.

Take `CC(CN(C)C)CN1c2ccccc2S(=O)(=O)c2ccccc21` (centres undefined): the outcome in [1], in assay [2], in assay [16] and in [3] was inactive.

In the case of `[O]=[Bi][O][Bi]=[O]`, the outcome in assay [1], in assay [2], in [4] and in [3] was inactive.

As for `C[C@@H](N)C(=O)O`, the result in assay [1], in assay [2], in assay [4] and in [3] was inactive.

For `COC(=O)Nc1nc2ccc(C(=O)c3cccs3)cc2[nH]1`, the concentration at half-maximal activity (AC50) in assay [1] is 94.3 nM (active); in assay [2], 0.0458 µM (active). Also, the compound was classed as inactive in assay [4].

In the case of `CC(C)(C)C(=O)NCCCC(=O)O`, the outcome in assay [1], in assay [2], in assay [16] and in assay [3] was inactive.

Consider `CC[C@]12CCCN3CCc4c(n(c5ccccc45)C(=O)C1)[C@@H]32`, for which the AC50 in [1] was 3570 nM (active); in [2], 4.33 µM (active); in assay [16], 5.58 µM (active); in assay [3] it was 3.51 µM (active).

As for `Cc1cnc(C)c(C)n1`, the outcome in [1], in assay [2], in assay [4] and in assay [3] was inactive.

For the compound `Cc1cccc(C)c1OCC(C)N` (centres undefined), the result in assay [1], in assay [2] and in assay [3] was inactive.

Consider `OCC(O)COc1ccc(Cl)cc1` (centres undefined), for which the outcome in assay [1], in [2] and in [3] was inactive.

Take `COc1cc(Nc2c(C#N)cnc3cc(OCCCN4CCN(C)CC4)c(OC)cc23)c(Cl)cc1Cl`: the outcome in assay [1] was inactive. The AC50 in assay [2] was 17.8 µM (active); in assay [16], 10.9 µM (active); in [3], 7.74 µM (active).

For `CCCCCO`, the outcome in assay [1], in assay [2] and in assay [3] was inactive.

Turning to `CC1=NN(c2ccc(C(=O)O)cc2)C(=O)C1`, the result in assay [1], in assay [2], in assay [16] and in [3] was inactive.

With `NC1CCN(c2nc3c(cc2F)c(=O)c(C(=O)O)cn3-c2ccc(F)cc2F)C1` (centres undefined), the outcome in assay [1], in assay [2] and in [3] was inactive.

As to `COC(=O)C(C)(C)C`, the result in [1], in assay [2], in [4] and in assay [3] was inactive.

As a reminder, the AC50 is the midpoint of the concentration-response curve, whichever way the signal moves.

The values are drawn from PubChem BioAssay (EPA / NIEHS).
